PglD DTNB: C. jejuni PglD acetyltransferase inhibitors, primary screen, biochemical, DTNB colorimetric, single point; AID 602405, 2012; 360,000 tested, 0.098% active; purified PglD enzyme, DTNB colorimetric CoA detection; inhibition, % at 12.5 µM; in the data active = inhibition above about 16%, passing the limit was not always enough
ALR inh: inhibitors of human ALR sulfhydryl oxidase, primary screen, biochemical, H2O2 detection, HRP-luminol luminescence, single point; purified ALR, DTT oxidation; inhibition, % (concentration not given with the values); 290,000 tested, 3.8% active;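 active = mean replicate inhibition above about 79%, with every replicate also reaching it, limit read from the data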
PDI turbidity: inhibitors of human PDI, primary screen, biochemical, turbidity, single point, plate reader. Protein disulfide-isomerase (Homo sapiens), P07237. PDI insulin aggregation turbidity, A650, 90 min. inhibition, % at 10 µM. 350,000 tested, 0.052% active;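 active = mean inhibition across replicates of 30% or more, whatever share of single replicates reach that level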
NRP1-CendR mod: modulators of CendR peptide binding to NRP-1, primary screen, biochemical, fluorescence polarization, uHTS; Neuropilin-1 (Homo sapiens), O14786; FAM-RPARPAR peptide binding to NRP-1; inhibition, % at 25 µM; 360,000 tested, 0.85% active;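 active = inhibition or corrected inhibition above about 18%, plus a signal ratio from 0.5 to 1.5, limit read from the data, passing the limit was not always enough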
ARNT TACC3 PPI: disruptors of ARNT/TACC3 protein interaction, primary screen, biochemical, AlphaScreen, single concentration; AlphaScreen His-ARNT PAS-B/GST-TACC3 binding, luminescence; TACC3 fragment carries E629A point mutation; 390,000 tested, 0.66% active; inhibition, % at 9.99 µM;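 active = mean inhibition of replicates at least 50% and at least half of replicates each reaching 50%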;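 also: 0% = complete ARNT plus TACC3 wells and 100% = ARNT alone without TACC3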
ERp5 block: inhibitors of ERp5-driven insulin aggregation, primary screen, biochemical, turbidity, absorbance 650 nm, single point | inhibition, % at 9.99 µM | 350,000 tested, 0.05% active | 90 min;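 active = mean replicate inhibition above about 25%, with every replicate also reaching it, limit read from the data, passing the limit was not always enough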
* marks the source's active call; other numbers are inactive results; . = no result given. The sample as a whole holds a higher share of hits than the screen did.

SMILES | PglD DTNB | ALR inh | PDI turbidity | NRP1-CendR mod | ARNT TACC3 PPI | ERp5 block
C[C@@H]1CN([C@H](C)CO)C(=O)c2cc(NC(=O)Cc3ccccc3)ccc2O[C@@H](C)CCCCO[C@@H]1CN(C)C(=O)Nc1cccc2ccccc12 | 1.9 | . | . | . | 2.0 | 16.0
C[C@H](CO)N1C[C@H](C)[C@H](CN(C)Cc2ccc(C(=O)Nc3ccccc3N)cc2)Oc2ccc(NC(=O)Cc3cn(C)c4ccccc34)cc2C1=O | 0.8 | . | . | . | -2.1 | -3.1
CCCNC(=O)N1C[C@@H](O)COC[C@@H]2O[C@@H](CC(=O)N[C@@H]3CCN(Cc4ccccc4)C3)CC[C@H]21 | 9.4 | . | . | . | 23.9 | .
COc1ccc2c3c([nH]c2c1)[C@H](CO)N(Cc1ccccc1F)CC31CCN(C(=O)C2CCC2)CC1 | . | . | . | . | . | -4.1
O=C(NC(=S)N1CCN(c2ccc(F)cc2)CC1)c1cccs1 | 0.3 | 94.5* | 2.5 | -19.1 | 3.4 | -6.7
COc1ccc(C#Cc2ccc3c(c2)[C@H]2[C@H](CCN2Cc2ccncc2)[C@@H](CO)N3)cc1 | . | . | . | . | . | 0.1
CC(C)N(C(=S)NC1CC2CCC1C2)c1ccccc1 (centres undefined) | -7.5 | -4.3 | -5.0 | 6.4 | -4.4 | -2.2
COc1ccc(-c2csc(NC(=O)CSCC(=O)Nc3cc(C)on3)n2)cc1OC | -3.6 | 99.2* | 10.9 | -13.0 | . | 1.1
CC(=O)Nc1ccc(SC[C@H](CC(C)C)N2CCN(CC(C)C)CCC2=O)cc1 | -2.4 | 98.5* | 1.8 | 1.3 | 0.0 | 2.5
COc1ccc(NC2CCCN(C(=O)C3=NNC(=O)CC3)C2)cc1 (centres undefined) | 2.6 | . | 0.6 | -1.4 | . | -6.4
O=C(CSc1nc(-c2ccc(Cl)cc2)[nH]c(=O)n1)Nc1cccc(Cl)c1 | 1.9 | 99.3* | -0.6 | -16.0 | 29.8 | 0.2
O=C(NNc1ccc([N+](=O)[O-])cc1[N+](=O)[O-])c1ccco1 | -4.2 | 98.4* | 10.5 | 3.5 | 18.8 | .
CN(CCCNC(=O)C1CCC(=O)N1Cc1ccccc1Cl)c1ccccc1 (centres undefined) | -2.7 | 98.3* | -1.9 | 2.6 | 7.2 | .
CCn1nc(NS(=O)(=O)c2cccc3nonc23)c2cc3ccc(C)cc3nc21 | 1.8 | 91.4* | 6.0 | -7.8 | 23.0 | .
Cc1ccc(S(=O)(=O)c2ncccc2[N+](=O)[O-])cc1 | -3.0 | 6.2 | -0.1 | -1.9 | 29.7 | -0.5
Cc1ccc(C(C2=C(O)CC(C)(C)CC2=O)C2C(=O)CC(C)(C)CC2=O)o1 (centres undefined) | -8.8 | 97.0* | -1.8 | -5.8 | -6.5 | .
O=C(N/N=C/c1ccc(O)cc1)c1ccncc1 | -4.7 | 98.8* | -1.7 | 0.8 | -5.4 | 0.7
CN1C(C(=O)NCc2cccc(C(F)(F)F)c2)CC2Cn3c(nc4cc5ccccc5cc43)C21 (centres undefined) | -6.3 | . | -1.1 | -5.0 | -2.8 | -0.2
c1ccc(NNC2=NCCCCC2)cc1 | 1.1 | 98.7* | 8.4 | 4.1 | -17.6 | -0.4
CCOc1ccc(CCNC(=O)CS(=O)Cc2nc(-c3ccc(C)cc3)oc2C)cc1 (centres undefined) | 8.3 | 99.2* | -1.0 | 1.0 | . | -4.6
COc1ccc(NC2CCCN(C(=O)c3ccc(C)nc3)C2)cc1 (centres undefined) | 0.6 | 98.6* | 9.1 | 14.7 | -4.8 | -11.2
C/C=C/c1ccc([C@@H]2[C@H](C#N)N(c3nc(CC)cs3)[C@H]2CO)cc1 | -0.8 | . | . | . | -6.8 | 0.3
CN1CCN(C(=O)C[C@@H]2CC[C@H]3[C@H](COc4ccc(NC(=O)C5CC5)cc4C(=O)N3C)O2)CC1 | -0.5 | . | . | . | -10.3 | 4.7
CCCCOc1ccc(-c2nc(SCC(N)=O)n[nH]2)cc1 | -5.1 | 0.9 | -0.8 | -10.4 | -36.6 | .
O=C(C[C@@H]1C[C@@H]2c3cc(NC(=O)c4ccc5c(c4)OCO5)ccc3O[C@@H]2[C@@H](CO)O1)NCc1cccc(F)c1 | 4.9 | . | . | . | -4.0 | -4.4
SMILES | PglD DTNB | ALR inh | PDI turbidity | NRP1-CendR mod | ARNT TACC3 PPI | ERp5 block
CC(C)OCCCn1c(-c2ccco2)nc2nc3ccccc3nc21 | -5.7 | 97.6* | -1.6 | -38.3 | -8.6 | .
O=C(c1cccs1)N1CCN(c2ccc(F)cc2)CC1 | -5.8 | . | -10.2 | 2.4 | 4.1 | .
Cc1oc(-c2cccs2)nc1CS(=O)CC(=O)NCCc1ccccc1 (centres undefined) | -3.4 | 98.4* | . | -9.4 | -4.1 | 4.8
COC(=O)C(NC(=O)CCC(=O)N[C@@H](C(=O)OC)c1ccccc1)c1ccccc1 (some centres undefined) | -0.8 | 3.6 | 3.4 | 25.2* | 1.2 | -3.9
O=C1CC[C@@H](OCc2ccccc2)CCN1CC[C@H](Sc1ccccc1)c1ccccc1 | -0.1 | 1.5 | 6.3 | 29.1* | . | 0.0
C[C@H]1CN([C@@H](C)CO)C(=O)c2cc(NC(=O)CCCN(C)C)ccc2O[C@@H]1CN(C)S(=O)(=O)c1cccs1 | 10.7 | . | . | . | -4.2 | 0.6
c1ccc2c(Oc3ccc4c(c3)OCO4)nncc2c1 | -0.3 | -2.6 | 5.8 | 11.8 | -5.8 | .
Cc1ccc(NCc2n[nH]c(=S)n2-c2ccccc2)c(C)c1 | . | 98.4* | -5.6 | 4.9 | 0.8 | 1.3
CCCn1nc(C(=O)Nc2nc(-c3ccccn3)cs2)c2ccccc2c1=O | -1.7 | . | -7.4 | -14.4 | 50.5* | 0.9
Cc1csc(Nc2ccccc2)[n+]1C | -1.7 | 98.0* | -6.4 | 21.9 | 3.8 | -0.7
Cc1noc(C)c1CCC(=O)NC1CCCN(Cc2ccc(Cl)cc2)C1 (centres undefined) | -1.0 | -4.4 | 8.2 | 2.7 | 46.4* | 0.8
O=C(NCc1ccccn1)c1cccc(S(=O)(=O)Nc2ccc(SC(F)F)cc2)c1 | 0.0 | 97.6* | 8.2 | 8.0 | 7.3 | 2.0
O=C(Nc1cccc(F)c1)N1CCCCN2[C@H](CO)[C@H](c3ccc(C#CC4CC4)cc3)[C@H]2C1 | -0.4 | . | . | . | 9.5 | -0.6
COc1ccc(/C=C/C(=O)NCC(=O)N/N=C/c2cccnc2)cc1 | . | -25.2 | -5.5 | -6.4 | -1.1 | -0.4
C[C@@H]1CCCCO[C@H](CN(C)Cc2ccc3c(c2)OCO3)[C@H](C)CN([C@H](C)CO)C(=O)c2cc(NS(=O)(=O)c3cccs3)ccc2O1 | 0.1 | . | . | . | -13.4 | .
O=C(CSc1nccc(=O)[nH]1)Nc1cccc(S(=O)(=O)N2CCOCC2)c1 | -1.9 | -23.1 | -5.8 | -8.4 | -0.3 | 0.8
COc1cc(/C=C(/C#N)c2ccccc2)ccc1Oc1ccc([N+](=O)[O-])cn1 | -1.4 | -6.5 | 2.7 | 5.3 | 30.7 | .

Screening data as filed in PubChem.
